Reference: PubChem BioAssay (NCATS)
Inconclusive results are not listed. The source made the active and inactive calls. Unless noted, the call rests on the fitted dose curve; in most records, active means well fitted cell-killing curve with a large enough effect; inconclusive means small, poorly fitted or top-dose-only effect; inactive means flat fitted curve, though single readings scatter.

What was measured:
[1] = Cell Viability - LYMP2-025 (AID 976); further: series mostly up to about 92 µM
In short: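 Luminescent ATP readout after 24 hr treatment of a human lymphoblastoid line (LYMP2-025, 2500 cells/well, 37 C). Reagent developed 30 min at room temperature; AC50 fitted with the Hill equation.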

[2] = Cell Viability - LYMP2-002 (AID 977);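 further: series mostly up to about 92 µM; compound exposure lasted 24 h at 37 °C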
In short: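 Human lymphoblastoid cells, 2500/well, complete medium; 5 h 37 C settle; compound 24 h 37 C; CellTiter-Glo, 30 min RT; luminescence. Decrease in ATP = cytotoxicity; AC50 via Hill equation.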

[3] = Cell Viability - LYMP2-006 (AID 978); further: series mostly up to about 92 µM; nearly all actives have a fitted effect of over 60% in size
In short: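 Human lymphoblastoid cells (LYMP2-006), 2500/well in complete medium, were treated with compound for 24 hr at 37 C. Cellular ATP was read by CellTiter-Glo luminescence after 30 min, and AC50 values came from Hill-equation fits of concentration-response data.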

[4] = Cell Viability - LYMP2-007 (AID 979);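 further: cells exposed to compound for 24 h before reading; nearly all actives have a fitted effect of over 60% in size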
In short: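 Measured via luciferase-based ATP quantitation: lymphoblastoid cells, 24 hr compound exposure at 37 C, AC50 from Hill fits.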

[5] = Cell Viability - LYMP2-008 (AID 980); further: nearly all actives have a fitted effect of over 60% in size
In short: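 Measured: ATP-dependent luminescence, proportional to viable cell number, in human lymphoblastoid cells treated 24 hr with compound in complete culture medium. Values are AC50s from Hill-equation modelling of qHTS titrations.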

[6] = Cell Viability - LYMP2-010 (AID 981); further: nearly all actives have a fitted effect of over 55% in size
In short: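 This 24 hr viability screen uses LYMP2-010 lymphoblastoid cells, quantifies ATP via luciferase luminescence, and derives AC50 from Hill fits of qHTS concentration-response data.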

[7] = Cell Viability - LYMP2-012 (AID 982);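 further: cellular ATP by luciferase luminescence where a drop means cytotoxicity; cells exposed to compound for one day before reading; nearly all actives have a fitted effect of over 55% in size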
[8] = Cell Viability - LYMP2-014 (AID 983); further: series mostly up to about 92 µM; nearly all actives have a fitted effect of over 50% in size
In short: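 Quantitative HTS in lymphoblastoid cells: 24 hr compound exposure, then CellTiter-Glo ATP luminescence. Positive control was tetraoctylammonium bromide, 6.4pM to 92 uM.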

[9] = Cell Viability - LYMP2-018 (AID 985); further: nearly all actives have a fitted effect of over 50% in size
In short: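 In this qHTS viability assay, cells are treated for 24 hr and cellular ATP is quantified by luciferase-based luminescence, with tetraoctylammonium bromide as positive control.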

[10] = Cell Viability - LYMP2-020 (AID 986); further: series mostly up to about 92 µM; nearly all actives have a fitted effect of over 55% in size
In short: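 Cells at 2500 per well receive a 24 hr compound exposure at 37 C. Viability is measured as ATP-dependent luciferase luminescence, with AC50 modeled from qHTS concentration-response curves.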

[11] = Cell Viability - LYMP2-022 (AID 987); further: nearly all actives have a fitted effect of over 55% in size
In short: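 In this qHTS cytotoxicity screen, compound titrations were incubated 24 hr at 37 C with human lymphoblastoid cells in complete medium. Luciferase-based ATP luminescence provided the viability signal.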

[12] = Cell Viability - LYMP2-024 (AID 988); further: nearly all actives have a fitted effect of over 60% in size
In short: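 Cells at 2500 per well received compound for 24 hr after a 5 hr settling period. Viability was scored by CellTiter-Glo luminescence, with AC50 from Hill fits.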

[13] = Cell Viability - LYMP2-026 (AID 989); further: nearly all actives have a fitted effect of over 50% in size
In short: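 Acute toxicity screen in complete culture medium, with 24 hr compound exposure at 37 C. Viability read as cellular ATP via luciferase reaction, with tetraoctylammonium bromide (6.4pM to 92 uM) as positive control.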

[14] = Cell Viability - LYMP1-002 - Assay at 24 hr (AID 993)
In short: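 Viability was judged from intracellular ATP using a luciferase read-out, following a 24-hour compound incubation at 37 C of lymphoblastoid cells seeded at 2500 per well. Concentration-response data were fitted to the Hill equation for AC50.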

[15] = Cell Viability - LYMP1-002 - Assay at 40 hr (AID 994); further: nearly all actives have a fitted effect of over 60% in size
In short: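 Concentration-dependent ATP loss after 40 hr treatment at 37 C defined toxicity; AC50 values were obtained by fitting the standard Hill equation.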

[16] = target: Estrogen receptor (Homo sapiens) (UniProt P03372); assay: qHTS assay for small molecule antagonists of estrogen receptor alpha signaling (AID 588513; active means well fitted curve in the direction sought with a large enough effect in the signal ratio, with a control signal flat, not every such curve was filed as active; the % refers to the signal ratio)
In short: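 ER-alpha-UAS-bla GripTite HEK 293 cells in 2% charcoal/dextran-treated FBS medium; compounds titrated (1:2, duplicate), then stimulated with 0.5 nM 17-beta-estradiol for 18 h at 37C. CCF4 beta-lactamase fluorescence; Hill-fit IC50 and efficacy.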

[17] = target: Estrogen receptor (Homo sapiens) (UniProt P03372); assay: qHTS assay for small molecule agonists of estrogen receptor alpha signaling (AID 588514; calls by dose curve; further: nearly all actives have a fitted effect of over 70% in size)
In short: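 Fluorescence from CCF4 cleavage reports ER-alpha-driven beta-lactamase expression in HEK 293 cells treated 18 hrs at 37 C. Data normalized to 17-beta-estradiol (20 nM) and DMSO, fitted to Hill equation.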

[18] = Cell Viability - LYMP2-016 (AID 984); further: nearly all actives have a fitted effect of over 55% in size
In short: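 Human lymphoblastoid LYMP2-016 cells, 2500 per well, treated with compounds for 24 h at 37 C. Viability read as intracellular ATP by CellTiter-Glo luminescence after 30 min at room temperature; AC50 from Hill fits of concentration-response.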

Measured: Potency

Chain of Estrogen receptor (Homo sapiens) (P03372 whole entry, looked up): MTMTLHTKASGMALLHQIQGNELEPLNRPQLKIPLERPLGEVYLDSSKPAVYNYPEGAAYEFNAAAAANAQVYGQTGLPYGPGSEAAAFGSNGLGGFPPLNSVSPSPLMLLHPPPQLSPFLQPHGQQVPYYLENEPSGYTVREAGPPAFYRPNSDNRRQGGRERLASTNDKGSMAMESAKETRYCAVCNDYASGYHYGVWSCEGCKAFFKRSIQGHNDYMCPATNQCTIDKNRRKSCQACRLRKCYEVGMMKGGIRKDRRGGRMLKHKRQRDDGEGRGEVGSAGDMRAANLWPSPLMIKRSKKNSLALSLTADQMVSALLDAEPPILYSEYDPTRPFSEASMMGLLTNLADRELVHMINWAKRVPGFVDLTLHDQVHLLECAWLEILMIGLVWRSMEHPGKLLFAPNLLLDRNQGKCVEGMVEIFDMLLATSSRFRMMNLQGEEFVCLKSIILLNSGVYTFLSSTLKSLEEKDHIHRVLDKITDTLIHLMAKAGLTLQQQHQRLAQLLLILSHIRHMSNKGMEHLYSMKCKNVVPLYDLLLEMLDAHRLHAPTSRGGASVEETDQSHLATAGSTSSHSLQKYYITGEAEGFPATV

CC(=O)c1nccs1
not listed: [18]
inactive: all other assays above

CCOC(=O)C(C)C(C)=O (configuration not stated)
not listed: [16] | [17]
inactive: all other assays above

Cc1ccc2oc(=O)ccc2c1
not listed: [6]
inactive: all other assays above

S=C([S-])NCCNC(=S)[S-].[Zn+2]
not listed: [4] | [16] | [17]
inactive: all other assays above

CC(=O)Nc1ccc(C)cc1
inactive: all assays above

O=CNc1ccccc1
not listed: [4] | [16] | [17] | [18]
inactive: all other assays above

CC1(N)CCC(C(C)(C)N)CC1 (configuration not stated)
not listed: [16] | [17]
inactive: all other assays above

C=C(C)OC(C)=O
inactive: all assays above

CCCCCCC=O
inactive: all assays above

O=Cc1cccc(Br)c1
not listed: [16] | [17]
inactive: all other assays above

O=C(O)/C=C/C(=O)O
not listed: [4] | [16] | [17]
inactive: all other assays above

CC=C(Cl)Cl
not listed: [15] | [16] | [17]
inactive: all other assays above

CCNS(=O)(=O)c1ccc(C)cc1
not listed: [3] | [18]
inactive: all other assays above

Cc1cscn1
inactive: all assays above

Cc1ccccc1C(N)=O
not listed: [12] | [13]
inactive: all other assays above

CC(CCl)OC(C)CCl (configuration not stated)
inactive: all assays above

OC1CCCC1
not listed: [13]
inactive: all other assays above

O=C(O)c1ccc(Cl)c(Cl)c1
not listed: [10] | [14] | [15] | [18]
inactive: all other assays above

CCc1ccccc1
inactive: all assays above
